In PubChem BioAssay (Tox21):
Inconclusive results are not listed. Values without a mark were called inactive. Activity calls are given as the source filed them. Calls come from the whole dose curve.
% is set by controls: 0 for no effect and ±100 for the full control effect.

Assay: qHTS assay for small molecule agonists of the p53 signaling pathway (AID 651631); note: nearly all actives have a fitted effect of over 15% in size
Details: HCT-116 p53RE-bla reporter, beta-lactamase FRET ratio, 16 h; series mostly up to 73.3 µM; activation: at the top concentration
Description: U.S. Tox21 Program National Center for Advancing Translational Sciences [NCATS] NIH Chemical Genomics Center [NCGC] U.S. Environmental Protection Agency [EPA] National Institutes of Environmental Health Sciences [NIEHS] National Toxicology Program [NTP] U.S. Food and Drug Administration [FDA] Tox21 Assay Overview: p53, a tumor suppressor protein, is activated following cellular insult, including DNA damage and other cellular stresses. The activation of p53 regulates cell fate by inducing DNA repair, cell cycle arrest, apoptosis, or cellular senescence. The activation of p53, therefore, is a good indicator of DNA damage and other cellular stresses. The CellSensor p53RE-bla HCT-116 cell line (Invitrogen) contains a stably integrated beta-lactamase reporter gene under control of the p53 response elements. The activation of the reporter gene under culture conditions can be detected by fluorescence intensity. This cell line was used to screen the Tox21 compound library in a 1536-well plate format and to identify agonists that activate the p53 signaling pathway.
Tox21 Assay Protocol Summary: The p53RE-bla cells were dispensed at 4,000 cells/5 ul/well in 1536-well black wall/clear bottom plates using a Multidrop dispenser. After the assay plates were incubated at a 37 C/5% CO2 incubator for 5 hours, 23 nL of compounds dissolved in DMSO, positive controls or DMSO only was transferred to the assay plate by a pin tool. The plates were incubated at 37 C for 16 hours. After 1 uL of LiveBLAzerTM B/G FRET substrate was added using a Flying Reagent Dispenser, the plates were incubated at room temperature for 2 hours, and fluorescence intensity was measured by an Envision plate reader.
With `O=NN1CCCCCCC1` the “activation” value was -1.15%.
With `CCCCCCCCCCCC#N` the outcome was “inactive”.
With `c1ccc(OP(Oc2ccccc2)Oc2ccccc2)cc1` the outcome was “inactive”.
With `CC(C)OC(=O)Nc1cccc(Cl)c1` the “activation” value was 3.47%.
In the case of `CCN(CC)CCO`, the “activation” value is reported as 5.84% [at 95.1 µM].
For `[N-]=[N+]=[N-]`, the outcome was “inactive”.
For `CCOP(=S)(OCC)Oc1cnc2ccccc2n1`, the “activation” value was 0.289%.
With `CC(C#N)CCC#N` (stereo not given) the outcome was “inactive”.
With `CCOP(OCC)OCC` the outcome was “inactive”.
In the case of `CC(C)(C)OOC(C)(C)C`, the “activation” value is reported as -0.84%.
With `CN=C=S` the outcome was “inactive”.
With `c1ccc2c(c1)oc1ccccc12` the outcome was “inactive”.
For `CC(Br)C(=O)O` (stereo not given), the “activation” value was -4.23% [at 95.1 µM].
For `Cn1cc(-c2ccccc2)c(=O)c(-c2cccc(C(F)(F)F)c2)c1`, the outcome was “inactive”.
For `CCC12COCN1COC2`, the outcome was “inactive”.
In the case of `CC(Oc1ccc(Cl)cc1Cl)C(=O)O` (stereo not given), the outcome is reported as “inactive”.
In the case of `NCCc1ccc(O)cc1`, the outcome is reported as “inactive”.
With `ClCc1cccnc1` the outcome was “inactive”.
With `Oc1ccccc1Cl` the “activation” value was -1.26%.
In the case of `BrCCBr`, the outcome is reported as “inactive”.
In the case of `CCc1cccc(C)c1N(C(=O)CCl)C(C)COC` (stereo not given), the outcome is reported as “inactive”.
For `c1ccc2c(c1)Oc1ccccc1O2`, the outcome was “inactive”.
In the case of `O=c1ccc(=O)[nH][nH]1`, the outcome is reported as “inactive”.
For `CN(C)N=O`, the outcome was “inactive”.
In the case of `Nc1c(Cl)c(Cl)nc(C(=O)O)c1Cl`, the outcome is reported as “inactive”.
For `CCCN(CCC)N=O`, the “activation” value was 1.28%.
For `C=CC(N)=O`, the “activation” value was 2.51%.
With `O=[N+]([O-])c1ccc(Oc2ccc(Cl)cc2Cl)cc1` the “activation” value was -0.613%.
In the case of `COC(=O)c1ccccc1N`, the outcome is reported as “inactive”.
For `O=c1[nH]c2ccccc2c(=O)o1`, the outcome was “inactive”.
With `CN1C(=O)CN=C(c2ccccc2)c2cc(Cl)ccc21` the “activation” value was -2.28%.
For `[O-][Cl+2]([O-])O`, the outcome was “inactive”.
For `CCCCOC(=O)c1ccccc1C(=O)OCCCC`, the outcome was “inactive”.
In the case of `O=NN1CCCC1`, the outcome is reported as “inactive”.
In the case of `c1ccc(-c2ccccc2)cc1`, the outcome is reported as “inactive”.
For `Nc1ccc(Oc2ccc(N)cc2)cc1`, the outcome was “inactive”.
For `CN(C)[C@@H]1C(=O)C(C(N)=O)=C(O)[C@@]2(O)C(=O)C3=C(O)c4c(O)cccc4[C@@](C)(O)[C@H]3C[C@@H]12`, the outcome was “inactive”.
For `CCCCN(CC)C(=O)SCCC`, the “activation” value was 1.92%.
In the case of `CCCCCCCCCl`, the outcome is reported as “inactive”.
For `Clc1ccc(Cl)cc1`, the outcome was “inactive”.
